Assay results taken from PubChem BioAssay (EPA / NIEHS).
Results filed as inconclusive are left out. Activity calls are given as the source filed them. The calls were made as follows: active = hit-call score of the fitted dose curve at least 0.9, where 1 is the maximum; inconclusive = response in the unintended direction; inactive = score below 0.9.

The compounds below were run on Glyceraldehyde-3-phosphate dehydrogenase (Homo sapiens) (UniProt P04406) (assay: CLD_GAPDH_6hr: CellzDirect (CLD) Gene Expression Assay for Baseline Control (Glyceraldehyde 3-phosphate dehydrogenase) at 6 hours (AID 2283681);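 also: active means increased signal relative to DMSO vehicle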).
Chain of Glyceraldehyde-3-phosphate dehydrogenase (Homo sapiens) (P04406 whole entry, looked up): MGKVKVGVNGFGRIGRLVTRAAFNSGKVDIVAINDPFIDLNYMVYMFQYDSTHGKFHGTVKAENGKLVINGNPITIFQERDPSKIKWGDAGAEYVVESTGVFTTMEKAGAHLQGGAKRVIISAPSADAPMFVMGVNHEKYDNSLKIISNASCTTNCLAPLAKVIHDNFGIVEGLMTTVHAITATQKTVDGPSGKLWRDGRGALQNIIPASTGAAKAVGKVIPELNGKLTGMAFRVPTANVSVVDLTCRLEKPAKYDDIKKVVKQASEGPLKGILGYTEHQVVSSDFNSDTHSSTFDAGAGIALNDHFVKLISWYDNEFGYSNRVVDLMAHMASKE
Method: CLD_6hr is a cell-based, multiplexed-readout assay that uses hepatocyte, a human liver primary cell, with measurements taken at 6 hours after chemical dosing in a 96-well plate.CLD_GAPDH_6hr is one of 16 assay component(s) measured or calculated from the CLD_6hr assay. It is designed to make measurements of mRNA induction, a form of inducible reporter, as detected with chemiluminescence signals by Quantitative Nuclease Protection Assay (qNPA) technology.Data from the assay component CLD_GAPDH_6hr was analyzed at the endpoint, CLD_GAPDH_6hr, in the positive analysis fitting direction relative to DMSO as the negative control and baseline of activity. Using a type of inducible reporter, gain-of-signal activity can be used to understand changes in the reporter gene as they relate to the gene GAPDH. Furthermore, this assay endpoint can be referred to as a secondary readout, because this assay has produced multiple assay endpoints where this one serves a background control function. To generalize the intended target to other relatable targets, this assay endpoint is annotated to the background measurement intended target family, where subfamily is baseline control.
Human hepatocyte cultures were treated daily for two consecutive days with fresh dosing solutions containing appropriate concentrations of the 320 ToxCast chemicals (chemical identities were blinded to CellzDirect and other ToxCast collaborators), vehicle control (0.2% DMSO), and positive control inducers as summarized in Table 1. Due to the large number of treatment groups and chemicals examined, the ToxCast chemicals were divided into two groups (spanning two independent cultures of hepatocytes from separate donor preparations (Hu778: ToxCast plates 1 and 2; Hu776: ToxCast plates 3 and 4). Each preparation of human hepatocyte cultures was treated with respective vehicle control, medium only control, set of six positive controls/reference chemicals for the five hepatic receptor pathways, and a subset of eight of the ToxCast chemicals (indoxacarb, pyrithiobac-sodium, norflurazon, cyhalofop-butyl, methomyl, thiram, acetochlor, and propiconazole). These replicate data, coupled with internal replicates designed within the blinded ToxCast chemical library, provided additional data to evaluate interindividual differences between hepatocyte preparations and their potential impact on chemical profiles.Cell morphology and integrity were evaluated using phase-contrast microscopy as an indicator of hepatocyte cell health (Tyson & Green, 1987). Cultures for each treatment group (i.e., media, vehicle [0.2% DMSO], positive control inducers [multiple concentrations], and the ToxCast chemicals [multiple concentrations]) were observed and cell morphology was assessed relative to vehicle control cultures at each harvest time point (0, 6, 24, or 48 h). […] Images were evaluated at the conclusion of the study to assess changes in cell integrity and account for the effects of chemical exposure on uncharacteristic changes in concentration-dependent gene expression profiles. The results from these determinations of apparent cytotoxicity were annotated (yes/no) alongside the corresponding qNPA data for reference.At the conclusion of each treatment period, hepatocyte cultures (96-well) were washed with 1 volume of HBSS, lysed by addition of 25 ul ArrayPlate lysis buffer (HTG, Tucson, AZ), and 70 ul/well of Denaturation Oil, denatured by incubation at 95C for 10 min, and frozen at approximately -70C until analysis by nuclease protection assay (qNPA) (Roberts et al., 2007). For qNPA analysis, cell lysates were thawed at 50C for approximately 30 min, qNPA probes were added, and samples were incubated at 95C for 10 min to begin the detection process by denaturing the target RNA, dissociating the duplexes and secondary structure hybridization. At the conclusion of the hybridization period, S1 nuclease reagent was added to each sample to digest all nonprotected nucleotides at 50C for 60-90 min. […]
With `CCOC(=O)C(Cl)Cc1cc(-n2nc(C)n(C(F)F)c2=O)c(F)cc1Cl` (centres undefined) the outcome was “inactive”.
For `Cc1ccc(-c2c(Cl)nc(C#N)n2S(=O)(=O)N(C)C)cc1`, the outcome was “inactive”.
In the case of `Oc1ccccc1-c1ccccc1`, the outcome is reported as “inactive”.
In the case of `COc1nc(C)nc(NC(=O)NS(=O)(=O)c2ccccc2Cl)n1`, the outcome is reported as “inactive”.
`COC(=O)C=C(C)OP(=O)(OC)OC` was tested, and the outcome was “inactive”.
For `CCOc1cc(Oc2ccc(C(F)(F)F)cc2Cl)ccc1[N+](=O)[O-]`, the outcome was “inactive”.
For `CCON=C(CC)C1=C(O)CC(c2c(C)cc(C)cc2C)CC1=O` (centres undefined), the outcome was “inactive”.
For `CCNc1nc(Cl)nc(NCC)n1`, the outcome was “inactive”.
With `N#Cc1nn(-c2c(Cl)cc(C(F)(F)F)cc2Cl)c(N)c1S(=O)C(F)(F)F` (centres undefined) the outcome was “inactive”.
In the case of `N#Cc1cc(Br)c(O)c(Br)c1`, the outcome is reported as “inactive”.
`CC(C)Oc1cc(-n2nc(C(C)(C)C)oc2=O)c(Cl)cc1Cl` was tested, and the outcome was “inactive”.
For `CCCCNC(=O)n1c(NC(=O)OC)nc2ccccc21`, the outcome was “inactive”.
In the case of `CC(C)C1(C)N=C(c2nc3ccccc3cc2C(=O)O)NC1=O` (centres undefined), the outcome is reported as “inactive”.
In the case of `CNC(=O)ON=CC(C)(C)SC`, the outcome is reported as “inactive”.
With `Cc1c(F)c(F)c(COC(=O)C2C(/C=C(\Cl)C(F)(F)F)C2(C)C)c(F)c1F` (centres undefined) the outcome was “inactive”.
`CCOC(=O)CC(SP(=S)(OC)OC)C(=O)OCC` (centres undefined) was tested, and the outcome was “inactive”.
With `CC(Oc1ccc(Cl)cc1Cl)C(=O)O` (centres undefined) the outcome was “inactive”.
`O=C(O)c1nc(Cl)ccc1Cl` was tested, and the outcome was “inactive”.
With `O=C(Nc1ccccc1)Nc1ccnc(Cl)c1` the outcome was “inactive”.
In the case of `COP(=S)(OC)Oc1nc(Cl)c(Cl)cc1Cl`, the outcome is reported as “inactive”.
`CCCCC(CC)COC(=O)c1ccccc1C(=O)OCC(CC)CCCC` (centres undefined) was tested, and the outcome was “inactive”.
In the case of `OC(c1ccc(Cl)cc1)(c1cncnc1)c1ccccc1Cl` (centres undefined), the outcome is reported as “inactive”.
`CCNc1nc(Cl)nc(NC(C)C)n1` was tested, and the outcome was “inactive”.
`COC(=O)C(C)Oc1ccc(Oc2ccc(Cl)cc2Cl)cc1` (centres undefined) was tested, and the outcome was “inactive”.
With `CS/C(C)=N/OC(=O)N(C)SN(C)C(=O)O/N=C(\C)SC` the outcome was “inactive”.
`CC(C)(C)c1ccc(CSc2cnn(C(C)(C)C)c(=O)c2Cl)cc1` was tested, and the outcome was “inactive”.
With `CC1COC(Cn2cncn2)(c2ccc(Oc3ccc(Cl)cc3)cc2Cl)O1` (centres undefined) the outcome was “inactive”.
`Cc1cc(Cl)ccc1OCC(=O)O` was tested, and the outcome was “inactive”.
For `O=C(O)COc1nc(Cl)c(Cl)cc1Cl`, the outcome was “inactive”.
`COc1nc(C)nc(NC(=O)NS(=O)(=O)c2ccccc2CCC(F)(F)F)n1` was tested, and the outcome was “inactive”.
For `C=CCC1=C(C)[C@@H](OC(=O)[C@@H]2[C@@H](C=C(C)C)C2(C)C)CC1=O`, the outcome was “inactive”.
In the case of `CNC(=S)S`, the outcome is reported as “inactive”.
`CN(C)C(=S)SSC(=S)N(C)C` was tested, and the outcome was “inactive”.
With `COc1nc(NC(C)C)nc(NC(C)C)n1` the outcome was “inactive”.
With `CCCCNC(=O)OCC#CI` the outcome was “inactive”.
For `C=CC1(C)OC(=O)N(c2cc(Cl)cc(Cl)c2)C1=O` (centres undefined), the outcome was “inactive”.
In the case of `COC(=O)N(OC)c1ccccc1COc1ccn(-c2ccc(Cl)cc2)n1`, the outcome is reported as “inactive”.
With `CO/C=C(/C(=O)OC)c1ccccc1Oc1cc(Oc2ccccc2C#N)ncn1` the outcome was “inactive”.
For `CCCCOC(=O)c1ccccc1C(=O)OCCCC`, the outcome was “inactive”.
